Measured values published in PubChem BioAssay AID1159580 (chemical genetic matrix, 2015).
Screen size: about 5,500 compounds; about 2,000 (36%) were called active. About 18% were inconclusive and are not listed. Cut-off read from the data, not from the text of the source: active = normalized growth mostly below about 0.91 (no sharp cut-off); inconclusive = no clear call, values can overlap the other calls; inactive = mostly above about 0.92. This is one part of the list.

Assay: chemical genetic growth profiling, strain panel (AID 1159580);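 note: tested at 20 µM; growth read once vehicle control cultures reached saturation at 30 °C; 1 = growth at the plate median or of vehicle wells; lower values mean less growth of the strain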
Details: growth OD

Measured: normalized growth

C=C1C2CC[C@H]3[C@]4(C)C[C@H](OC5OC(CO)C(OS(=O)(=O)O)C(OS(=O)(=O)O)C5OC(=O)CC(C)C)C[C@@H](C(=O)O)[C@H]4CC[C@]3(C2)[C@H]1O (some centres undefined)
inactive: S. cerevisiae deletion strains, locus YJR043C, strain POL32, hits give low values 1 | S. cerevisiae deletion strains, locus YJR075W, strain HOC1, hits give low values 1.01 | S. cerevisiae deletion strains, locus YKL009W, strain mrt4, hits give low values 0.984 | S. cerevisiae deletion strains, locus YKL068W, hits give low values 0.981 | S. cerevisiae deletion strains, locus YKL085W, strain MDH1 (second series), hits give low values 0.97 | S. cerevisiae deletion strains, locus YKL085W, strain MDH1, hits give low values 0.97 | S. cerevisiae deletion strains, locus YKL160W, strain elf1, hits give low values 0.984 | S. cerevisiae deletion strains, locus YKL190W, strain CNB1, hits give low values 1.01 | S. cerevisiae deletion strains, locus YKR001C, strain vps1, hits give low values 0.976 | S. cerevisiae deletion strains, locus YKR026C, strain gcn3, hits give low values 1.01 | S. cerevisiae deletion strains, locus YKR091W, strain srl3, hits give low values 1.01 | S. cerevisiae deletion strains, locus YLL001W, strain dnm1, hits give low values 1.03 | S. cerevisiae deletion strains, locus YLL026W, hits give low values 1.01 | S. cerevisiae deletion strains, locus YLL041C, strain sdh2, hits give low values 1.01 | S. cerevisiae deletion strains, locus YLR027C, strain aat2, hits give low values 1.01 | S. cerevisiae deletion strains, locus YLR039C, strain RIC1, hits give low values 0.99 | S. cerevisiae deletion strains, locus YLR058C, strain SHM2, hits give low values 1.01 | S. cerevisiae deletion strains, locus YLR102C, strain apc9, hits give low values 0.983 | S. cerevisiae deletion strains, locus YLR221C, strain rsa3, hits give low values 0.995 | S. cerevisiae deletion strains, locus YLR258W, strain gsy2, hits give low values 1.02 | S. cerevisiae deletion strains, locus YLR262C, strain YPT6 (second series), hits give low values 1.01 | S. cerevisiae deletion strains, locus YLR262C, strain YPT6, hits give low values 0.994 | S. cerevisiae deletion strains, locus YLR268W, strain sec22, hits give low values 0.987 | S. cerevisiae deletion strains, locus YLR320W, strain mms22, hits give low values 1.01 | S. cerevisiae deletion strains, locus YLR330W, strain CHS5, hits give low values 1.01 | S. cerevisiae deletion strains, locus YLR342W, strain FKS1 (second series), hits give low values 1.01 | S. cerevisiae deletion strains, locus YLR342W, strain FKS1, hits give low values 1.01 | S. cerevisiae deletion strains, locus YLR357W, strain rsc2, hits give low values 0.986 | S. cerevisiae deletion strains, locus YLR370C, strain arc18, hits give low values 1 | S. cerevisiae deletion strains, locus YLR371W, strain rom2, hits give low values 0.987 | S. cerevisiae deletion strains, locus YLR384C, strain iki3, hits give low values 0.991 | S. cerevisiae deletion strains, locus YLR418C, strain cdc73, hits give low values 1 | S. cerevisiae deletion strains, locus YML016C, strain PPZ1, hits give low values 1.01 | S. cerevisiae deletion strains, locus YML032C, strain rad52, hits give low values 0.984 | S. cerevisiae deletion strains, locus YML120C, strain ndi1, hits give low values 1.01 | S. cerevisiae deletion strains, locus YML124C, strain tub3, hits give low values 0.987 | S. cerevisiae deletion strains, locus YMR058W, strain fet3, hits give low values 1.01 | S. cerevisiae deletion strains, locus YMR078C, strain ctf18, hits give low values 0.982 | S. cerevisiae deletion strains, locus YMR125W, strain sto1, hits give low values 1.02 | S. cerevisiae deletion strains, locus YMR129W, hits give low values 0.992 | S. cerevisiae deletion strains, locus YMR205C, strain PFK2, hits give low values 1.03 | S. cerevisiae deletion strains, locus YMR223W, strain ubp8, hits give low values 0.977 | S. cerevisiae deletion strains, locus YMR231W, strain pep5, hits give low values 1.01 | S. cerevisiae deletion strains, locus YMR263W, strain SAP30, hits give low values 1.02 | S. cerevisiae deletion strains, locus YMR307W, strain GAS1, hits give low values 1.05 | S. cerevisiae deletion strains, locus YNL067W, strain RPL9B, hits give low values 1.02 | S. cerevisiae deletion strains, locus YNL071W, strain lat1, hits give low values 1.01 | S. cerevisiae deletion strains, locus YNL128W, strain TEP1, hits give low values 1.02 | S. cerevisiae deletion strains, locus YNL153C, strain GIM3, hits give low values 1.03 | S. cerevisiae deletion strains, locus YNL209W, strain ssb2, hits give low values 1 | S. cerevisiae deletion strains, locus YNL233W, strain BNI4, hits give low values 1.02 | S. cerevisiae deletion strains, locus YNL248C, strain rpa49, hits give low values 0.974 | S. cerevisiae deletion strains, locus YNL250W, strain rad50, hits give low values 0.972 | S. cerevisiae deletion strains, locus YNL271C, strain bni1, hits give low values 0.972 | S. cerevisiae deletion strains, locus YNL298W, strain CLA4, hits give low values 0.977 | S. cerevisiae deletion strains, locus YNL307C, strain MCK1, hits give low values 0.986 | S. cerevisiae deletion strains, locus YNL322C, strain KRE1 (second series), hits give low values 1 | S. cerevisiae deletion strains, locus YNL322C, strain KRE1, hits give low values 1.01 | S. cerevisiae deletion strains, locus YNR049C, strain mso1, hits give low values 1.01 | S. cerevisiae deletion strains, locus YNR052C, strain pop2, hits give low values 0.97 | S. cerevisiae deletion strains, locus YOL006C, strain TOP1, hits give low values 1.07 | S. cerevisiae deletion strains, locus YOL012C, strain htz1 0.954 | S. cerevisiae deletion strains, locus YOL147C, strain pex11, hits give low values 0.992 | S. cerevisiae deletion strains, locus YOR001W, strain rrp6, hits give low values 0.992 | S. cerevisiae deletion strains, locus YOR061W, strain CKA2, hits give low values 1.01 | S. cerevisiae deletion strains, locus YOR069W, strain VPS5, hits give low values 1.01 | S. cerevisiae deletion strains, locus YOR070C, strain gyp1, hits give low values 1 | S. cerevisiae deletion strains, locus YOR080W, strain dia2, hits give low values 1.02 | S. cerevisiae deletion strains, locus YOR083W, strain WHI5, hits give low values 0.976 | S. cerevisiae deletion strains, locus YOR106W, strain vam3, hits give low values 0.991 | S. cerevisiae deletion strains, locus YOR136W, strain idh2, hits give low values 0.988 | S. cerevisiae deletion strains, locus YOR144C, strain elg1, hits give low values 0.99 | S. cerevisiae deletion strains, locus YOR184W, strain ser1, hits give low values 0.958 | S. cerevisiae deletion strains, locus YOR265W, strain rbl2, hits give low values 1.01 | S. cerevisiae deletion strains, locus YOR270C, strain vph1, hits give low values 1.01 | S. cerevisiae deletion strains, locus YOR290C, strain snf2, hits give low values 0.986 | S. cerevisiae deletion strains, locus YOR316C, strain cot1, hits give low values 0.991 | S. cerevisiae deletion strains, locus YPL051W, strain arl3, hits give low values 0.995 | S. cerevisiae deletion strains, locus YPL055C, strain LGE1, hits give low values 1.05 | S. cerevisiae deletion strains, locus YPL078C, strain atp4, hits give low values 0.993 | S. cerevisiae deletion strains, locus YPL106C, strain sse1, hits give low values 1.01 | S. cerevisiae deletion strains, locus YPL240C, strain hsp82, hits give low values 1.01 | S. cerevisiae deletion strains, locus YPL241C, strain CIN2, hits give low values 1.02 | S. cerevisiae deletion strains, locus YPR119W, strain clb2, hits give low values 0.986 | S. cerevisiae deletion strains, locus YPR141C, strain kar3, hits give low values 0.969 | S. cerevisiae deletion strains, locus YPR163C, strain tif3, hits give low values 0.992 | S. cerevisiae deletion strains, locus YPR167C, strain met16, hits give low values 0.985 | S. cerevisiae deletion strains, strain wtn01, hits give low values 0.98 | S. cerevisiae strains, strain wild type, hits give low values 1.01
